The source made the active and inactive calls. No rule for the calls is given here.
Assay: Immunotoxin (HA22) sensitization/mitigation study. Vehicle arm (PBS) (AID 1159510)
Conditions: cancer cells viability with PBS vehicle (HA22 study); series mostly up to 46.1 µM
Potency is read from the fitted curve at half-maximal effect.

Structure (SMILES)	Potency
CN(C)C1CCN(C(=O)c2ccc(NC(=O)Nc3nc(N4CCOCC4)nc(N4CCOCC4)n3)cc2)CC1	0.166 µM (active)
CC(C)c1onc(-c2c(Cl)cccc2Cl)c1COc1ccc(/C=C/c2cccc(C(=O)O)c2)c(Cl)c1	3.32 µM (active)
CS(=O)(=O)c1cccc(CNc2nc(Nc3ccc4c(c3)CCC(=O)N4)ncc2C(F)(F)F)c1	4.69 µM (active)

— PubChem BioAssay (NCATS)
